We go through 39 molecules from PubChem BioAssay AID743446 (Broad Institute, 2014).

Potency and affinity values are given separately. The source made the active and inactive calls. How the calls were made is not given here.

A short description of this assay: viability loss in HEK293 cells – cell-based, plate reader, cherry-picked samples, cytotoxicity control, dose response (AID 743446). Conditions: stronger effect = lower value; at 26 µM unless noted.
Take `CC(=O)N1CCCCN2[C@H](CO)[C@H](c3ccc(-c4cccc(C)c4)cc3)[C@@H]2C1`: the max activity is 30.5% [at 1.6 µM] (inactive).

As to `C[C@H]1CN([C@@H](C)CO)C(=O)c2cccc(NC(=O)NC3CCCCC3)c2O[C@@H]1CN(C)Cc1ccc(C(F)(F)F)cc1`, the max activity is 27.3% [at 12 µM] (inactive). Then `O=C(Nc1nc2c(s1)CCCC2)C1COc2ccccc2O1` (centres undefined), with 55.6% [at 0.05 µM] (inactive). Then `COc1ccc(-c2cc3nc(NCC4CCCCC4)n(C)c(=O)c3s2)cc1OC`, with 41.6% [at 1.6 µM] (inactive); and `COc1ccc(S(=O)(=O)Nc2ccc3c(c2)C(=O)N([C@H](C)CO)C[C@H](C)[C@H](CN(C)S(=O)(=O)c2ccc(F)cc2)OCCCC[C@@H](C)O3)cc1`, with -23.7% [at 12 µM] (inactive). Then `O=C(c1cc(-c2ccc(Cl)cc2Cl)on1)N1CCCC1`, with 9.97% [at 0.8 µM] (inactive); and `O=C(COC(=O)c1ccccc1C(=O)c1ccc(Cl)c([N+](=O)[O-])c1)NC1CC1`, with 8.38% [at 6 µM] (inactive); and `C[C@H](CO)N1C[C@H](C)[C@H](CN(C)Cc2ccccc2)Oc2c(NS(=O)(=O)c3cn(C)cn3)cccc2C1=O`, with 13% [at 1.6 µM] (inactive). For the molecule `Nc1c(C(=O)Nc2cccc(C(=O)O)c2)sc2nc3c(cc12)CCCC3`, the max activity is -12.6% [at 0.1 µM] (inactive). Then `O=C(O)c1cccc(Nc2ccnc(Nc3cccc(C(=O)O)c3)n2)c1`, with -12.2% [at 0.05 µM] (inactive); and `COc1ccc(C(=O)CN2C(=O)c3ccccc3S2(=O)=O)cc1`, with -13.3% [at 0.05 µM] (inactive); and `CC(C)Nc1ncnc2c1cnn2-c1ccc(Cl)cc1`, with 60.9% (inactive). The result for `N#C[C@@H]1[C@H](c2ccc(C#Cc3cccc(F)c3)cc2)[C@@H](CO)N1C(=O)C1CC1` reads 10.4% [at 12 µM] (inactive). Then `COc1ccc(S(=O)(=O)N2CCCCN3[C@H](CO)[C@H](c4ccc(-c5cccnc5)cc4)[C@@H]3C2)cc1`, with -10.9% [at 12 µM] (inactive). For the molecule `CCCCc1ccc(NC(=O)c2cnccn2)cc1`, the max activity is -14.3% [at 3 µM] (inactive). Then `C[C@H](CO)N1C[C@H](C)[C@@H](CN(C)S(=O)(=O)c2cccs2)Oc2c(cccc2N(C)C)C1=O`, with 11.4% [at 6 µM] (inactive); and `COc1cccc(NC(=O)Nc2cccc(C(=O)O)c2)c1`, with -21.7% [at 3 µM] (inactive). The result for `O=C(CSc1nc2ccccc2[nH]1)Nc1nc(-c2cccc(Br)c2)cs1` reads 46.2% [at 1.6 µM] (inactive). Then `C[C@H](CO)N1C[C@H](C)[C@H](CN(C)C(=O)Nc2ccc3c(c2)OCO3)OCCCC[C@H](C)Oc2ccc(NC(=O)C3CCCCC3)cc2C1=O`, with 17.6% (inactive); and `COc1ccc(CC(=O)Nc2cccc(-c3nnc(-c4cccc(C)c4)o3)c2)cc1OC`, with -27% (inactive); and `Cn1nnnc1SCC(=O)N1CCN(C(=O)c2ccco2)CC1`, with -12.8% [at 0.05 µM] (inactive). With `COc1ccc(-c2cc(C(=O)N3CCOCC3)no2)cc1`, the max activity is -14.8% (inactive). Turning to `C=CCNC(=O)c1c(Cl)nc(C)c([N+](=O)[O-])c1C`, the max activity was 11.7% [at 0.1 µM] (inactive). Then `Cc1ccc(S(=O)(=O)N(C)C[C@H]2Oc3cc(Br)ccc3S(=O)(=O)N([C@H](C)CO)C[C@H]2C)cc1`, with 10.1% [at 1.6 µM] (inactive); and `C[C@H](CO)N1C[C@H](C)[C@@H](CN(C)CC2CCOCC2)Oc2ncc(Br)cc2C1=O`, with 4.11% (inactive); and `Cc1c(NC(=O)c2ccc(-c3ccccc3)cc2)cccc1C(=O)O`, with 41.3% (inactive). The result for `C[C@H](CO)N1C[C@H](C)[C@H](CN(C)C(=O)Nc2ccc(F)cc2)OCCCC[C@H](C)Oc2ccc(NC(=O)Nc3ccc(F)cc3)cc2C1=O` reads 17% [at 1.5 µM] (inactive); that for `Cc1cccc(-n2ncc3c(N4CCOCC4)ncnc32)c1`, 28.5% (inactive). Then `O=C(Nc1nc2cc3c(cc2s1)OCO3)c1ccco1`, with 45.6% [at 0.05 µM] (inactive).

With `COc1ccc2nc(-c3ccccn3)ccc2c1`, the max activity is -37.6% (inactive). Then `Cc1ccccc1C(=O)Nc1ccc2c(c1)OCCO2`, with -9.3% [at 0.05 µM] (inactive); and `C[C@H]1CN([C@@H](C)CO)C(=O)c2cc(NC(=O)Nc3ccccc3)ccc2O[C@H]1CN(C)Cc1ccc(-c2ccccc2)cc1`, with 25.6% [at 0.1 µM] (inactive).

As for `CC(C)c1ccc(NC(=O)N2CCN(S(=O)(=O)c3ccccc3)CC2)cc1`, the max activity is 17.9% [at 0.38 µM] (inactive). Then `COc1cc(NC(=O)c2cccc3c(-c4cnn(C)c4)coc23)cc(OC)c1OC`, with -34.1% (inactive); and `Cc1csc(NC(=O)c2cnc3ccccc3n2)n1`, with 87.3% (inactive); and `CC(C)Oc1ccc(CNC(=O)CC(c2ccccc2)c2cc(Cl)ccc2O)cc1` (centres undefined), with 29.6% [at 0.8 µM] (inactive). Then `COc1ccc(/C=C/C(=O)Nc2ccccc2C(=O)O)cc1OC`, with 13.2% [at 1.6 µM] (inactive).

Consider `CC(C)c1ccc2c(c1)C(N1CCNCC1)Cc1ccc(F)cc1S2` (centres undefined), for which the max activity is -119% (inactive). Turning to `Cc1cc(C(=O)CN2C(=O)c3ccccc3S2(=O)=O)c(C)n1C(C)C`, the max activity is -20.6% [at 3 µM] (inactive).
